The structures appear in SMILES notation.

A short description of one experiment: probe aWnt5a binding to arrayed compounds – biochemical, biotinylated probe, 635/667 nm fluorescence, primary screen (AID 1113).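 Further: score merges 667 nm fluorescence intensity with signal-to-noise per printed feature.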 Particulars: small-molecule microarray, higher = more signal.
Take `O=C1O[C@H](c2ccccc2)[C@H](c2ccccc2)N2[C@H]1[C@@H](C(=O)NC[C@H](O)c1ccccc1)[C@]1(C(=O)Nc3ccc(C#CC4=CCCCC4)cc31)[C@H]2c1ccc(OCCO)cc1`: the composite z-score was -0.0519.

Regarding `COc1cc(Cc2cc3c(c(CCc4ccccc4)n2)[Si](C(C)C)(C(C)C)OC3)cc(OC)c1OC`, the composite z-score is -0.156.

As to `CO[C@H]1O[C@H](CO)[C@@H](OC(=O)CCc2ccccc2)[C@@H]2OC(=O)[C@H](Cc3cccc(Br)c3)C/C=C/C[C@@H](Cc3cccc(Br)c3)C(=O)O[C@@H]12`, the composite z-score was -0.0819.

`Cc1ccc(S[C@]2(C(=O)NCCCN(C)C)CC(=O)N(C3CCCCC3)[C@@H]2c2ccc(CO)cc2I)cc1` yielded a composite z-score of -0.0455.

For `COC(=O)[C@@]1(Cc2ccccc2CN=[N+]=[N-])N=C(c2ccc(OCCCO)cc2)O[C@H]1c1ccccc1N=[N+]=[N-]`, the composite z-score was -0.129.

Regarding `CO[C@@H]1COC(=O)[C@H](C)NC(=O)CC=C[C@@H](C)[C@H](OC)COC(=O)[C@H](C)NC(=O)CC=C[C@H]1C`, the composite z-score was -0.0684.

Consider `COCCOC(=O)N1C(=O)[C@@]2(c3cc(C#CCNC(N)=O)ccc31)[C@H](c1ccc(OCCO)cc1)N1[C@H](c3ccccc3)[C@H](c3ccccc3)OC(=O)[C@H]1[C@@H]2C(=O)Nc1nc2ccccc2s1`, for which the composite z-score was 0.0136.

`C=CC[C@@]1(C(=O)N2CCOCC2)N=C(c2ccc(OCCCO)cc2)O[C@@H]1c1ccccc1` returned a composite z-score of -0.166.

In the case of `COc1cc2c(cc1OC)CN(C(=O)[C@H]1[C@@H]3C(=O)O[C@@H](c4ccccc4)[C@@H](c4ccccc4)N3[C@@H](c3ccc(O)cc3)[C@]13C(=O)Nc1ccc(C#CC4(O)CCCCCC4)cc13)CC2`, the composite z-score is 0.808.

Consider `O=C/C=C/c1ccccc1Cl`, for which the composite z-score is -0.0499.

Regarding `C=CCC(OC(C)=O)[C@@H]1[C@@H](N(Cc2cccc3ccccc23)C(=O)Cc2ccc(F)cc2)c2cc(OCCCO)ccc2N1C(=O)Cc1ccc2ccccc2c1` (some centres not stated), the composite z-score was -0.0179.

Compound `CC(=O)NCCCC[C@@H]1NC(=O)[C@@H]2C[C@H](C(=O)NCCCCCNC(=O)CS)[C@H](c3ccc(O)cc3)N2C1=O` returned a composite z-score of -0.221.

Compound `C[N+](C)(C)CCCCNC(=O)[C@@H]1C[C@@H]2C(=O)N3CCC[C@H]3C(=O)N2[C@@H]1c1cccc(OCCO)c1` came in with a composite z-score of -0.162.

Regarding `O=C(NCC(O)CO)[C@]1(Cc2ccccc2)N=C(c2ccc(OCCCO)cc2)O[C@@H]1c1ccccc1` (some centres not stated), the composite z-score was determined as 0.225.

Take `COC(=O)Cn1c(C(=O)N2CCCC2)cc2c1C[C@H]1CN(C(=O)c3ccccc3)[C@@](Cc3ccccc3)(C(=O)OC)[C@@H]21`: the composite z-score was -0.006.

`CCOC(=O)[C@H]1C/C=C/C[C@H](C(=O)OCC)C(=O)O[C@H]2[C@@H](OC)O[C@H](CO)[C@@H](OC(=O)Nc3ccc(Br)cc3)[C@@H]2OC1=O` showed a composite z-score of -0.0704.

For the compound `CO[C@@H]1COC(=O)[C@@H]2CCCN2C(=O)CC=C[C@@H](C)[C@H](OC)COC(=O)[C@@H]2CCCN2C(=O)CC=C[C@H]1C`, the composite z-score is -0.156.

As for `COCCOC(=O)N1C(=O)[C@@]2(c3cc(C#CCCO)ccc31)[C@H](c1ccc(O)cc1)N1[C@H](c3ccccc3)[C@H](c3ccccc3)OC(=O)[C@H]1[C@@H]2C(=O)Nc1nc2ccccc2s1`, the composite z-score was -0.0256.

Take `COc1cc2c(cc1OC)CN(C(=O)[C@@H]1[C@H]3C(=O)O[C@H](c4ccccc4)[C@H](c4ccccc4)N3[C@H](c3ccccc3OCCO)[C@@]13C(=O)Nc1ccccc13)CC2`: the composite z-score was 0.213.

`COc1ccc([Si](C)(C)[C@H]2[C@H](CCO)O[C@@]3(C(=O)N(Cc4ccc(N5CCCCC5=O)cc4)c4ccccc43)[C@@H]2C)cc1` came in with a composite z-score of -0.116.

`CCCCO[C@H]1C[C@H]2C(Br)=C[C@@]1(CO)C(=O)[C@]21CO1`: the composite z-score was -0.146.

For `CCOC(=O)C[C@H]1[C@H](OC(=O)c2ccccc2-c2ccccc2)[C@@H](NC(=O)C2CCCCC2)c2cc(OCCCO)ccc2N1C(=O)c1ccccc1`, the composite z-score was -0.213.

With `CO[C@H]1COC(=O)[C@H](C)NC(=O)CC=C[C@@H](C)[C@H](NS(=O)(=O)c2ccc(C)cc2)COC(=O)[C@@H](OCc2ccccc2)C=C[C@@H]1C`, the composite z-score is -0.248.

As to `CC(C)CNC(=O)[C@@]1(C)c2ccccc2C(=O)N(Cc2ccc(OC(F)(F)F)cc2)[C@H]1c1ccc(CO)cc1`, the composite z-score is -0.147.

Compound `CC(C)C[C@@H]1NC(=O)[C@H]2C[C@@H](C(=O)NCCCCCC[N+](C)(C)C)[C@@H](c3ccc(O)cc3)N2C1=O` yielded a composite z-score of -0.229.

With `C=CC[C@@]1(C(=O)NCC(O)CO)N=C(c2ccc(OCCCO)cc2)O[C@@H]1c1ccccc1CN=[N+]=[N-]` (some centres not stated), the composite z-score was -0.119.

A further experiment is described as follows: probe aShh binding to arrayed compounds – biochemical, biotinylated probe, 635/667 nm fluorescence, primary screen (AID 1114).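 Further: probe is biotin-labelled aShh protein from a stem cell growth factor screen; measures binding of labelled protein to compounds printed on the slide; score merges feature fluorescence at 667 nm with signal-to-noise.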 Conditions: small-molecule microarray, higher = more signal.
As for `COCCOC(=O)N1C(=O)[C@@]2(c3cc(C#CC4(O)CCCCCC4)ccc31)[C@H](C(=O)N1CCCCCCC1)[C@H]1C(=O)O[C@H](c3ccccc3)[C@H](c3ccccc3)N1[C@@H]2c1ccc(O)cc1`, the composite z-score was determined as 1.9.

In the case of `C=CCC(OC(C)=O)[C@@H]1[C@@H](N(Cc2cc3ccccc3o2)C(=O)Cc2ccc(F)cc2)c2cc(OCCCO)ccc2N1C(=O)c1ccc(-c2ccccc2)cc1` (some centres not stated), the composite z-score came to 0.0141.

Take `O=C(CS)NCCCCCNC(=O)[C@H]1C[C@H]2C(=O)N[C@@H](Cc3ccccc3)C(=O)N2[C@H]1c1ccc(O)cc1`: the composite z-score worked out at 0.184.

The compound `CO[C@H]1COC(=O)CC=C[C@@H](C)COC(=O)[C@@H](C)NC(=O)CC=C[C@@H]1C` had a composite z-score of 0.238.

As to `CCC(=O)[C@]12O[C@@]3([C@@H]4C(=O)OCC[C@@H]41)N(Cc1ccccc1)C(C)=C(C(=O)OC)[C@@H](c1ccccc1)N3C2=O`, the composite z-score is -0.0653.

`C[C@]1(C(=O)NCCN2CCOCC2)c2ccccc2C(=O)N(Cc2ccccc2)[C@H]1c1ccc(CO)cc1`: the composite z-score was 0.163.

`CC[C@H]1C2=C3C(CC[C@H]4C(OC)OC[C@](C)([C@@H]34)N(C(=O)OC(C)(C)C)C2)C(CO)C1CO` (some centres not stated) displayed a composite z-score of -0.349.

Regarding `O=C1c2ccccc2[C@@]2(Cc3ccccc3N(CC(F)(F)F)C2=O)[C@H](c2ccc(CO)cc2)N1C1CCCCC1`, the composite z-score was -0.0977.

In turn, `C=C(C(=O)CC[C@H](OC(=O)c1ccccc1-c1ccccc1C(=O)O)c1ccc(CO)o1)C(C)C` registered a composite z-score of -0.276.

Consider `CC1=C([C@H](O)CCc2ccccc2)[C@H](CO)[C@@H]2C(=O)N(Cc3ccccc3)C(=O)[C@@H]2C1`, for which the composite z-score is -0.289.

`O=C1O[C@H](c2ccccc2)[C@H](c2ccccc2)N2[C@H]1[C@@H](C(=O)NC[C@H](O)c1ccccc1)[C@]1(C(=O)Nc3ccc(C#CC4=CCCCC4)cc31)[C@H]2c1ccc(OCCO)cc1` displayed a composite z-score of 0.0711.

For the compound `COc1cc(Cc2cc3c(c(CCc4ccccc4)n2)[Si](C(C)C)(C(C)C)OC3)cc(OC)c1OC`, the composite z-score was found to be 0.0796.

The compound `CO[C@H]1O[C@H](CO)[C@@H](OC(=O)CCc2ccccc2)[C@@H]2OC(=O)[C@H](Cc3cccc(Br)c3)C/C=C/C[C@@H](Cc3cccc(Br)c3)C(=O)O[C@@H]12` registered a composite z-score of 0.103.

Compound `Cc1ccc(S[C@]2(C(=O)NCCCN(C)C)CC(=O)N(C3CCCCC3)[C@@H]2c2ccc(CO)cc2I)cc1` gave a composite z-score of 0.173.

Compound `COC(=O)[C@@]1(Cc2ccccc2CN=[N+]=[N-])N=C(c2ccc(OCCCO)cc2)O[C@H]1c1ccccc1N=[N+]=[N-]` displayed a composite z-score of -0.203.

In turn, `CO[C@@H]1COC(=O)[C@H](C)NC(=O)CC=C[C@@H](C)[C@H](OC)COC(=O)[C@H](C)NC(=O)CC=C[C@H]1C` yielded a composite z-score of -0.223.

As for `COCCOC(=O)N1C(=O)[C@@]2(c3cc(C#CCNC(N)=O)ccc31)[C@H](c1ccc(OCCO)cc1)N1[C@H](c3ccccc3)[C@H](c3ccccc3)OC(=O)[C@H]1[C@@H]2C(=O)Nc1nc2ccccc2s1`, the composite z-score was found to be 0.187.

`C=CC[C@@]1(C(=O)N2CCOCC2)N=C(c2ccc(OCCCO)cc2)O[C@@H]1c1ccccc1` registered a composite z-score of -0.184.

For the compound `COc1cc2c(cc1OC)CN(C(=O)[C@H]1[C@@H]3C(=O)O[C@@H](c4ccccc4)[C@@H](c4ccccc4)N3[C@@H](c3ccc(O)cc3)[C@]13C(=O)Nc1ccc(C#CC4(O)CCCCCC4)cc13)CC2`, the composite z-score worked out at 0.382.

With `O=C/C=C/c1ccccc1Cl`, the composite z-score is -0.0626.

In turn, `C=CCC(OC(C)=O)[C@@H]1[C@@H](N(Cc2cccc3ccccc23)C(=O)Cc2ccc(F)cc2)c2cc(OCCCO)ccc2N1C(=O)Cc1ccc2ccccc2c1` (some centres not stated) had a composite z-score of -0.326.

`CC(=O)NCCCC[C@@H]1NC(=O)[C@@H]2C[C@H](C(=O)NCCCCCNC(=O)CS)[C@H](c3ccc(O)cc3)N2C1=O` yielded a composite z-score of 0.0284.

In turn, `C[N+](C)(C)CCCCNC(=O)[C@@H]1C[C@@H]2C(=O)N3CCC[C@H]3C(=O)N2[C@@H]1c1cccc(OCCO)c1` returned a composite z-score of -0.0626.

In turn, `O=C(NCC(O)CO)[C@]1(Cc2ccccc2)N=C(c2ccc(OCCCO)cc2)O[C@@H]1c1ccccc1` (some centres not stated) came in with a composite z-score of -0.0642.

Regarding `COC(=O)Cn1c(C(=O)N2CCCC2)cc2c1C[C@H]1CN(C(=O)c3ccccc3)[C@@](Cc3ccccc3)(C(=O)OC)[C@@H]21`, the composite z-score stood at 0.0639.

`CCOC(=O)[C@H]1C/C=C/C[C@H](C(=O)OCC)C(=O)O[C@H]2[C@@H](OC)O[C@H](CO)[C@@H](OC(=O)Nc3ccc(Br)cc3)[C@@H]2OC1=O` yielded a composite z-score of 0.0515.

Regarding `CO[C@@H]1COC(=O)[C@@H]2CCCN2C(=O)CC=C[C@@H](C)[C@H](OC)COC(=O)[C@@H]2CCCN2C(=O)CC=C[C@H]1C`, the composite z-score was -0.2.

For the compound `COCCOC(=O)N1C(=O)[C@@]2(c3cc(C#CCCO)ccc31)[C@H](c1ccc(O)cc1)N1[C@H](c3ccccc3)[C@H](c3ccccc3)OC(=O)[C@H]1[C@@H]2C(=O)Nc1nc2ccccc2s1`, the composite z-score was -0.167.

On to `COc1cc2c(cc1OC)CN(C(=O)[C@@H]1[C@H]3C(=O)O[C@H](c4ccccc4)[C@H](c4ccccc4)N3[C@H](c3ccccc3OCCO)[C@@]13C(=O)Nc1ccccc13)CC2`, for which the composite z-score is -0.0213.

As for `COc1ccc([Si](C)(C)[C@H]2[C@H](CCO)O[C@@]3(C(=O)N(Cc4ccc(N5CCCCC5=O)cc4)c4ccccc43)[C@@H]2C)cc1`, the composite z-score turned out to be 0.0141.

`CCCCO[C@H]1C[C@H]2C(Br)=C[C@@]1(CO)C(=O)[C@]21CO1` displayed a composite z-score of -0.123.

The values are drawn from PubChem BioAssay.
